aSyn yeast inh: rescues yeast growth from alpha-synuclein toxicity; Yeast expressing alpha-synuclein, growth rescue, BacTiter-Glo, 24 h; Potency, µM (highest dose often 46.1 µM), for the others: top-dose growth rescue (activation), usual class: activators; hit rate 0.14% among 370,000; AID 652106; note: % of control where 0% means no effect; nearly all actives have a fitted effect of over 65% in size
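Rescue of yeast growth: cells expressing toxic alpha-synuclein, induced in galactose at OD600 0.02, incubated with compound 24 h at 30 C. ATP luminescence quantified growth; inhibitors of toxicity appear as activators.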
Mito fusion yeast: mitochondrial division inhibition or fusion activation; S. cerevisiae fusion-defective mutant growth rescue, CellTiterGlo 48 h; AID 485298; Potency, µM (top dose mostly 46.1 µM), for the others: top-dose growth rescue (activation), actives largely listed as activators; hit rate 0.23% among 320,000; note: % of control where 0% means no effect; nearly all actives have a fitted effect of over 45% in size
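Luminescent cell viability in 1536-well qHTS format served as the measure of rescued growth in ts fusion-mutant S. cerevisiae cultured on non-fermentable YPEG for 48 hours at 37C.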
FUS yeast rescue: FUS proteinopathy suppression in yeast; S. cerevisiae FUS-expressing, growth rescue, OD600, 24 h; Potency, µM (doses to about 76.6 µM), hits mostly activators; hit rate 0.24% among 390,000; AID 1347120;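 note: plate controls were DMSO vehicle for no effect and reference control for full effect; nearly all actives have a fitted effect of over 55% in size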
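FUS-expressing yeast, raffinose-pregrown, induced in 2% galactose minimal medium at OD 0.005; compounds in a dilution series, 24hr at 30C. Growth restoration read as absorbance at 600 nm. CP55940 positive control, DMSO negative.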
Abeta rescue: restores growth of yeast expressing A-beta42 peptide. Potency, µM (top dose mostly 46.1 µM), actives largely listed as activators. hit rate 0.063% among 410,000. AID 1347071. yeast expressing A-beta42, growth rescue, OD600, 48 h; response scale: 0% DMSO, 100% iron-clioquinol control; note: nearly all actives have a fitted effect of over 55% in size
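Yeast A-beta toxicity model in growth medium with pinned compounds, 48 h at 30 C; growth read as absorbance at 600 nm. Normalized to FeCl3/clioquinol equimolar mix (positive) and DMSO (negative).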
TDP43 rescue: TDP-43 toxicity inhibition in yeast; TDP-43 expressing yeast growth rescue, BacTiter-Glo, 24 h; Potency, µM (doses to about 46.1 µM), for the others: at the top dose growth rescue (activation), hits mostly activators; hit rate 1.8% among 410,000; note: % of control where 0% means no effect; nearly all actives have a fitted effect of over 50% in size
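Readout is BacTiter-Glo luminescence of cell growth, so inhibitors register as activators. TDP-43-expressing yeast at OD600=0.02 in galactose medium, after raffinose pregrowth to mid-log, were incubated with compound for 24 hr at 30 deg C.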
The depositor's hits bear a star; i = inactive; ? = inconclusive; . = not tested or not shown; [ ] = dose if it differs, or a comment. The list is not random: actives were taken first. Their share in the collection is about 2.2%. Calls come from the whole dose curve; as a rule, active = well fitted curve in the direction sought with a large enough effect; inconclusive = small, poorly fitted or top-dose-only effect, or another doubt; inactive = no such curve, though single readings can be large; an effect the other way counts as inactive or inconclusive. Potency is the fitted concentration of half-maximal effect.

SMILES	aSyn yeast inh	Mito fusion yeast	FUS yeast rescue	Abeta rescue	TDP43 rescue
COc1ccccc1-c1oc2ccccc2c1C#CCO	-2.1%	.	i	i	-3.1%
Cc1ccc(C)c(S(=O)(=O)c2c(C)cc(C)nc2Cl)c1	2.9%	-2.4%	i	i	11.2µM*
CC/C(O)=C1\C(=O)CC(C)(C)CC1=Nc1ccccc1C	5.2%	11.2µM*	i	i	22.0%
Cc1nc(-c2ccc(Cl)cc2)sc1CCNC(=O)C(=O)Nc1ccc2c(c1)OCCO2	.	.	i	i	0.0%
C1=Cc2ccccc2/C1=C\c1cccc(/C=C2\C=Cc3ccccc32)c1	-2.9%	.	.	.	.
O=C(O/N=C(/c1ccccc1)c1ccncc1)c1cccc(F)c1	11.0%	4.6%	i	i	14.1µM*
Cc1ccc(C(=O)C(C)OC(=O)Cn2c(C)csc2=O)cc1 (configuration not stated)	3.0%	1.4%	i	i	4.8%
Cc1cc(OCc2cc(C(=O)NC(C)c3c(C)nn(C)c3C)no2)cc(C)c1Cl (configuration not stated)	15.5%	3.3%	?	i	27.1%
Cc1nc(C(=O)Nc2cc(Cl)ccc2Cl)nn1-c1cc(OC(C)C)c(Cl)cc1Cl	5.0%	8.3%	i	i	10.3%
CCC(C)Sc1nc2c(c(=O)n1C)SC(C)C2 (configuration not stated)	-14.6%	16.3%	i	i	17.8µM*
CC(=NCc1cccc(Cl)c1)c1nc(-c2ccco2)oc1O	-1.6%	.	i	i	11.2µM*
O=C(CN1C(=O)COc2ccc(S(=O)(=O)NC3CCCC3)cc21)Nc1ccc(F)c(Cl)c1	.	.	20µM*	i	-3.6%
N#CCCN(C(=O)COC(=O)CCc1c[nH]c2ccccc12)c1ccccc1	0.6%	9.8%	i	i	16.3%
CC(OC(=O)CCN1C(=O)C2CC=CCC2C1=O)C(=O)c1ccc(F)cc1 (configuration not stated)	3.0%[1.84 µM]	-2.9%	i	i	4.0%
C=CC[C@@H](CC(=O)N(CCO)Cc1ccccc1)C(=O)NC[C@H](OC(=O)[C@@H](CC=C)Cc1ccc(F)cc1)c1ccccc1	4.0%	.	?	i	0.0%
CC1(Cc2ccc(Cl)s2)C(=O)Nc2c(Cl)ccc(Cl)c21 (configuration not stated)	?	.	i	i	-49.2%
CCCCOc1cccc(C2(C(=O)O)CCCC2)c1	9.7%	9.1%	i	i[9.22 µM]	20µM*
COc1cccc2c1C(=N)c1c(O)c3c(c(O)c1C2=O)CC(O)(C(C)=O)CC3OC1CC(N)C(O)C(C)O1 (configuration not stated)	-39.3%	.	.	i	-63.2%
N/C(=N\OC(=O)c1ccc(Br)cc1)c1cccc([N+](=O)[O-])c1	-17.1%	0.6%	i	i	10µM*
COc1ccc(-c2csc(C(O)c3ccc(F)cc3)n2)cc1 (configuration not stated)	?	.	i	i	22.4µM*
COc1cc2c(C(=O)N3CCN(c4cc(Cl)ccc4C)CC3)cn(CC(C)C)c(=O)c2cc1OC	.	.	i	i	6.2%
Cc1cccc(NC(=O)CN2C(=O)N/C(=C/c3ccc(C)s3)C2=O)c1	-3.4%	-1.2%	.	i	-7.5%
Oc1oc(-c2ccco2)nc1C=Nc1cccc(Cl)c1	-12.4%	-6.0%	i	i	28.4%
O=C(CSc1nnc(-c2cc3ccccc3cc2O)n1Cc1ccco1)N1CCc2ccccc2C1	8.7%	?	15.8µM*	i	-19.6%
O=C(Nc1nc(-c2ccccn2)cs1)C1COc2ccccc2O1 (configuration not stated)	?	?	i	i	?
SMILES	aSyn yeast inh	Mito fusion yeast	FUS yeast rescue	Abeta rescue	TDP43 rescue
CC(C)c1cnc2c(c1SCC(=O)Nc1cccc(F)c1)c(=O)n(C)c(=O)n2C	.	.	i	i	35.5µM*
COc1cc(OC)cc(C(=O)Nc2cc(-c3nc4cccnc4s3)ccc2C)c1	.	.	i	i	19.5%
CCC(CC)c1nnc(NC(=O)c2c(C)nn(Cc3ccccc3Cl)c2C)s1	7.5%	12.1%	8.91µM*	i	?
COc1cc(C(=O)NCCSc2c(C)[nH]c3ccccc23)cc(OC)c1OC	.	.	i	i	22.5%
CC(=O)NC(=S)NNC(=O)C(c1ccccc1)c1ccccc1	22.4µM*	7.6%	i	i	17.8µM*
CC(C)CNc1ncnc2onc(-c3ccc(Cl)cc3)c12	.	.	i	i	11.2µM*
Cc1cc(=O)n(CC=C(Cl)Cl)c2ccccc12	8.4%	2.4%	?	i	12.6µM*
CNC(=O)c1c(NC(=O)c2ccc(N3C(=O)CCC3=O)cc2)sc2c1CCC(C)C2 (configuration not stated)	1.0%	.	.	i	31.6µM*
Cc1cccc(C(=O)NCC(=O)N2CCN(c3ccc(Cl)cc3)CC2)c1	-10.7%	8.5%	i	i	14.0%
O=C(Nc1nnc(SCC(=O)N2CCOCC2)s1)C1CC(=O)N(c2ccccc2)C1 (configuration not stated)	16.6%	0.6%	i	i	-16.0%
Cc1ccc(CNC(=O)CCn2cnc3ccccc3c2=O)cc1	.	.	i	i	-19.2%
CN(Cc1ccco1)S(=O)(=O)c1ccc(CN2C(=O)c3cccnc3C2=O)s1	?	-5.2%	i	i	17.8µM*
COC1=C[C@H](C(=O)NC2CCN(Cc3ccccc3)CC2)[C@@]2(C)Cc3ccccc3[C@H]2CC1=O	.	.	i	.	.
Cc1ccc(C)c(OCc2nc3ccccc3n2C)c1	.	.	i	?	22.3%
C[C@@H](C(=O)NCCc1ccccc1F)N1C(=O)N2CCc3c([nH]c4ccccc34)[C@@]2(C)C1=O	?	-2.5%	i	i	11.8%
COC(=O)CSc1ncc(S(=O)(=O)c2ccccc2)c(=O)[nH]1	3.0%	-11.4%	i	i	-15.8%
COc1ccc(NC(=O)O/N=C2/CCCc3ccc(OC)cc32)cc1	-11.2%	7.2%	i	i	14.1µM*
Clc1ccc(N2CCN(Cc3cc4ccccn4n3)CC2)cc1	0.9%	23.1µM*	.	.	.
Cc1cccc(NC(=O)c2ccc(COc3ccc(Cl)cc3Cl)o2)n1	-4.8%	4.6%	?	i	17.8µM*
CCC(C)C(NC(=O)C1CCC(C)CC1)C(=O)NCc1ccco1 (configuration not stated)	0.3%	35.5µM*	i	i	-2.4%
CCOc1cc(Cn2c(-c3ccc(O)c(OCC)c3)nc3ccccc32)ccc1O	.	.	?	i	9.6%
Cc1c(NC(=O)c2ccc(NC(=O)C3CC3)cc2)cccc1C(=O)O	-6.5%	2.4%	i	i	-7.4%
CCN(CC)c1ccc(/C=C(\C#N)c2ccccn2)cc1	-3.7%	11.0%	i	i	15.8µM*
